Test results: PubChem BioAssay
Active and inactive are the calls of the source.

Key:
[1] = tested on: Human papillomavirus type 1a protein E7 (residues 44-93); assay: HPV1a E7 fragment binders on microarrays, primary screen, biochemical, small-molecule microarray, residues 44-93, 635 nm fluorescence (AID 1108); conditions: small-molecule microarray binding, fluorescence 635 nm; higher = more signal;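 further: E7 fragment applied at 1 µg/mL in TBST for 1 h at 4 C; score combines spot fluorescence with its signal to noise ratio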
[2] = modulators of HCV replicon luciferase signal, primary screen, HCV replication inhibitor project, Huh7 cells, luciferase reporter (AID 1109); conditions: 48 h, higher = more signal;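 further: huh7 hepatoma cells harbouring a luciferase neomycin HCV replicon reporter; luciferase luminescence as measure of HCV replicon replication; test concentration not given here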
[3] = biological target: Left-right determination factor 2 (Homo sapiens) (UniProt O00292); assay: LEFTY2 binders on small-molecule microarrays, primary screen, biochemical, small-molecule microarray, 635 nm fluorescence scan (AID 1110); conditions: LEFTY2 binding, higher = more signal
Sequence of Left-right determination factor 2 (Homo sapiens) (O00292 whole entry, looked up): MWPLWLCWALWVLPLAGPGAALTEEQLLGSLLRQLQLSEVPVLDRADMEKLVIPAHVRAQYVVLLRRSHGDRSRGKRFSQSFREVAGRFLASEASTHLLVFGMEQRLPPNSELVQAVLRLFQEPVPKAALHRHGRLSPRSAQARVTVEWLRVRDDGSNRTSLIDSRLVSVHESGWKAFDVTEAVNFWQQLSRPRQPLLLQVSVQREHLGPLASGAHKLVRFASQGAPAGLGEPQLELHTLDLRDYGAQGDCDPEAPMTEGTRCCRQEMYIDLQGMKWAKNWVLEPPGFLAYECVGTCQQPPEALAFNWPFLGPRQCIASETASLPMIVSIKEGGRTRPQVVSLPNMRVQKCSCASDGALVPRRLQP

[4] = biological target: Calmodulin-1 (Homo sapiens) (UniProt P0DP23); assay: CALM1 binders on microarrays, EGTA buffer, profiling panel, biochemical, small-molecule microarray, Cy5-labelled CALM1 (AID 1111); conditions: Cy5-CALM1 binding fluorescence, higher = more signal;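 further: labelled calmodulin applied in Tris saline Tween buffer holding calcium plus EGTA and DTT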
[5] = biological target: Calmodulin-1 (Homo sapiens) (UniProt P0DP23); assay: calcium-bound CALM1 binders on microarrays, profiling panel, artefact control for SMM control-protein annotation, biochemical, small-molecule microarray, Cy5-labelled CALM1, plus calcium (AID 1112); conditions: Cy5-CALM1 binding fluorescence, higher = more signal;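 further: score merges spot fluorescence with signal to noise from triplicate slides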
[6] = small-molecule microarray binders of probe aWnt5a, primary screen, biochemical, biotinylated probe, 635/667 nm fluorescence (AID 1113); conditions: higher = more signal;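 further: score merges 667 nm fluorescence intensity with signal-to-noise per printed feature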
[7] = small-molecule microarray binders of probe aShh, primary screen, biochemical, biotinylated probe, 635/667 nm fluorescence (AID 1114); conditions: higher = more signal;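 further: probe is biotin-labelled aShh protein from a stem cell growth factor screen; measures binding of labelled protein to compounds printed on the slide; score merges feature fluorescence at 667 nm with signal-to-noise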
[8] = small-molecule microarray binders of probe aNog, primary screen, biochemical, biotinylated probe, 635/667 nm fluorescence (AID 1115); conditions: higher = more signal;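 further: probe is biotinylated aNog protein used at 0.15 µg/mL for 1 h at 4 C; z-score combines 667 nm fluorescence of each spot with its signal to noise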
[9] = biological target: Torsin-1A-interacting protein 1 (Homo sapiens) (UniProt Q5JTV8); assay: LAP1 binders from COS7 cell lysate, primary screen, small-molecule microarray, 635/667 nm fluorescence (AID 1116); conditions: COS7-hLAP1 lysate binding, 635 nm fluorescence, higher = more signal
Sequence of Torsin-1A-interacting protein 1 (Homo sapiens) (Q5JTV8 whole entry, looked up): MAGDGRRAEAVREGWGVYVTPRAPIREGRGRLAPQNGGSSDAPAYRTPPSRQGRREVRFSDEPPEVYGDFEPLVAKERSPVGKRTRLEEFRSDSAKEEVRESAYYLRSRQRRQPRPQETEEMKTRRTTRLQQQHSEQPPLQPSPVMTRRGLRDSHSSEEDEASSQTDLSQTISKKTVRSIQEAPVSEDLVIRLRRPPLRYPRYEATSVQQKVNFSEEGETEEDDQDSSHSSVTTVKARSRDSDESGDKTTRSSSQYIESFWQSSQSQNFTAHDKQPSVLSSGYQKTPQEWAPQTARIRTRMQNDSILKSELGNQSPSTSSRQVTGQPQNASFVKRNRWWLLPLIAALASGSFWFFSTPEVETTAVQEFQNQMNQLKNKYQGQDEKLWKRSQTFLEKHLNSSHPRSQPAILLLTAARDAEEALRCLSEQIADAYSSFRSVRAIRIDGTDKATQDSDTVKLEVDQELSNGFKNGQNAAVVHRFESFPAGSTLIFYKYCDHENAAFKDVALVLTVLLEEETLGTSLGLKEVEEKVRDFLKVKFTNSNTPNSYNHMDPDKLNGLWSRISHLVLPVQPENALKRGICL

[10] = biological target: Alpha-bungarotoxin (Bungarus multicinctus) (UniProt P60615); assay: alpha-bungarotoxin binders on microarray, profiling panel, artefact control for SMM control protein annotation, biochemical, small-molecule microarray, Alexa647 label, 635/667 nm fluorescence (AID 1117); conditions: alpha-BTX-A647 binding fluorescence, higher = more signal
Sequence of Alpha-bungarotoxin (Bungarus multicinctus) (P60615 whole entry, looked up): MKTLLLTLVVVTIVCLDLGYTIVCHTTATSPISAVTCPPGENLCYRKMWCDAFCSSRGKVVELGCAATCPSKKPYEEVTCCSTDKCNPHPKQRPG

[11] = biological target: Albumin (Bos taurus) (UniProt P02769); assay: bovine serum albumin binders on microarray, profiling panel, artefact control for SMM control protein annotation, biochemical, small-molecule microarray, Alexa647 label, 635/667 nm fluorescence (AID 1118); conditions: BSA-A647 binding, fluorescence 635 nm, higher = more signal;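 further: score merges 667 nm emission intensity and signal-to-noise per printed compound spot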
Sequence of Albumin (Bos taurus) (P02769 whole entry, looked up): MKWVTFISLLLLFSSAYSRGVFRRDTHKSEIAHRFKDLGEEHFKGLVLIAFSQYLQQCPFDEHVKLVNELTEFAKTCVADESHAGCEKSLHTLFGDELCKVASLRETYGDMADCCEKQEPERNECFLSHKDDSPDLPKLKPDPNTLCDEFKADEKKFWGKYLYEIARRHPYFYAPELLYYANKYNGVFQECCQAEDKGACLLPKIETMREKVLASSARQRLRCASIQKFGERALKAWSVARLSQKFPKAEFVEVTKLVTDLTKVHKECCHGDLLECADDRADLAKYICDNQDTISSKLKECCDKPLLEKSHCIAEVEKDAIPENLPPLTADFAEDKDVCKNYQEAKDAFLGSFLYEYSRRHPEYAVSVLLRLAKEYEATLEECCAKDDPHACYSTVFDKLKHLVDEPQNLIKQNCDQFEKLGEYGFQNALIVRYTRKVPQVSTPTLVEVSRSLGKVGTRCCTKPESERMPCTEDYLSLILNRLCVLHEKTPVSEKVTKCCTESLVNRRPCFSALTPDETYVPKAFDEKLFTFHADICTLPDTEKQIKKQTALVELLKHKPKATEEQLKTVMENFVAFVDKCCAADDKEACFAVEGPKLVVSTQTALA

[12] = small-molecule microarray binders of probe aXIP, primary screen, biochemical, NeuroSMM set, 635/667 nm fluorescence (AID 1119); conditions: higher = more signal, called active from +8 up or from −8 down;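 further: probe is the protein aXip251-270 applied at 1 µg/mL to compound-printed slides; binding of probe to printed compounds measured as 667 nm fluorescence plus signal to noise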
[13] = small-molecule binders of probe aNOTCH3, primary screen, biochemical, small-molecule microarray, 635/667 nm fluorescence (AID 1120); conditions: higher = more signal;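 further: probe is a biotin-tagged antibody raised against NOTCH3 rather than NOTCH3 protein; score merges spot fluorescence near 667 nm with spot signal to noise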
[14] = small-molecule binders of probe aNOTCH2, primary screen, biochemical, small-molecule microarray, 635/667 nm fluorescence (AID 1121); conditions: higher = more signal;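 further: score merges feature fluorescence read at 667 nm with its signal to noise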
[15] = biological target: Carbonic anhydrase 2 (Homo sapiens) (UniProt P00918); assay: CAII small-molecule binders, profiling panel, biochemical, small-molecule microarray, Alexa647-labelled CAII (AID 1122); conditions: CAII-A647 binding fluorescence, higher = more signal
[16] = COS7 lysate on small-molecule microarray, probe aHis, 635 nm (AID 1123); conditions: COS7 cell lysate, fluorescence, higher = more signal;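 further: z-score combines 667nm fluorescence intensity with signal-to-noise per printed compound spot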
[17] = compound binding in COS7 lysate, probe aLAP1, primary screen, cell lysate, small-molecule microarray (AID 1124); conditions: probe aLAP1, fluorescence, higher = more signal;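 further: lysate comes from COS7 cells expressing LAP1 and is applied at 0.3 µg/mL; score merges spot fluorescence near 667 nm with signal-to-noise over triplicate slides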
[18] = tested on: Sam68 (KHDRBS1); assay: Sam68 small-molecule binders, primary screen, biochemical, small-molecule microarray, 635 nm fluorescence (AID 1125); conditions: small-molecule microarray binding, higher = more signal;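 further: score merges 667 nm channel intensity with signal to noise over triplicate slides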
[19] = tested on: Chordin-like protein 2 (CHRDL2); assay: CHRDL2 small-molecule binders, primary screen, biochemical, small-molecule microarray, 635 nm fluorescence (AID 1126); conditions: small-molecule microarray binding, fluorescence 635 nm; higher = more signal;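 further: printed compound slides probed with Chrdl2 protein at 4 µg/mL for 1 h at 4 C; score merges 667 nm emission intensity with signal to noise over three replicate slides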
[20] = biological target: Concanavalin-A (Canavalia ensiformis) (UniProt P02866); assay: ConA small-molecule binders, primary screen, artefact control for SMM control protein annotation, biochemical, small-molecule microarray, Alexa647 label, 635 nm (AID 1127); conditions: ConA-A647 binding fluorescence, higher = more signal;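 further: z combines 667 nm emission intensity with signal-to-noise across three replicate slides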
Sequence of Concanavalin-A (Canavalia ensiformis) (P02866 whole entry, looked up): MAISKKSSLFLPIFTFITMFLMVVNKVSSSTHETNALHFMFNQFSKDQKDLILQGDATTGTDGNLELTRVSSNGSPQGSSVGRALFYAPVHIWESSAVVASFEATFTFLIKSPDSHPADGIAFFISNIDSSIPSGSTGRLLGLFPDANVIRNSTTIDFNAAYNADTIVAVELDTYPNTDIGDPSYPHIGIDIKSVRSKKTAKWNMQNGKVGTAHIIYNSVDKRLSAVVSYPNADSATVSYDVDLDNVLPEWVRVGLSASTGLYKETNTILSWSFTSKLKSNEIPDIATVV

| Structure (SMILES) | composite z-score [1] | z-score [2] | composite z-score [3] | composite z-score [4] | composite z-score [5] | composite z-score [6] | composite z-score [7] | composite z-score [8] | composite z-score [9] | composite z-score [10] | composite z-score [11] | composite Z-score [12] | composite z-score [13] | composite z-score [14] | composite z-score [15] | composite z-score [16] | composite z-score [17] | composite z-score [18] | composite z-score [19] | composite z-score [20] |
| --- | --- | --- | --- | --- | --- | --- | --- | --- | --- | --- | --- | --- | --- | --- | --- | --- | --- | --- | --- | --- |
| COC(=O)CC=C[C@@H](C)[C@@H](C=NO[C@H](C)c1cn([C@@H]2COC[C@H]2O)nn1)NS(=O)(=O)c1ccc(C)cc1 | -0.12 | -0.483 | 0.722 | -0.0535 | -0.646 | -0.144 | -0.237 | -0.246 | 0.0982 | -0.361 | -0.129 | 0.355 (inactive) | 0.0316 | -0.0108 | -0.156 | 0.0779 | 0.219 | 0.277 | 0.877 | -0.653 |
| CCOC(=O)[C@H](Cc1ccccc1)NC(=O)CCC1CC(OC(=O)NCCc2ccc(F)cc2)CC2(CCCC(COC(=O)NCCc3ccccc3OC)O2)O1 (stereo not given in full) | 1.37 | -1.19 | 0.515 | 0.63 | -0.403 | -0.0236 | 0.0278 | -0.285 | 0.705 | 0.473 | 0.667 | -0.449 (inactive) | -0.0984 | -0.14 | 0.303 | 1.46 | 0.854 | 1.12 | 0.405 | 1.09 |
| O=c1n(Cc2cc3c(cc2Cl)OCO3)c(=O)n2n1CC[C@@H]1C(=NOCc3ccccc3)[C@H]3O[C@H]3[C@@H](O)[C@@H]12 | 0.439 | 0.51 | 0.582 | 0.0528 | -0.827 | -0.152 | -0.34 | -0.519 | 0.157 | -0.0536 | 0.0524 | 0.0993 (inactive) | 0.106 | -0.0495 | 0.177 | 0.155 | 0.708 | 0.529 | 0.6 | 0.223 |
| CCOC(=O)[C@H](Cc1ccccc1)NC(=O)OC1CC(CCC2CC(CC)=NO2)OC2(CCCC(COC(=O)NCCC(C)C)O2)C1 (stereo not given in full) | 0.836 | -1.39 | 0.0791 | 0.426 | 0.0002 | 0.0292 | -0.195 | 0.152 | 0.309 | 0.426 | 0.459 | 0.257 (inactive) | -0.133 | -0.179 | 0.312 | 0.86 | -0.342 | 0.676 | 0.139 | 0.918 |
| O=C1C[C@@H](O)[C@@H](O)[C@@H]2[C@@H]3C(=O)N(Cc4ccccc4)C(=O)[C@@H]3CC[C@@H]12 | 0.467 | -0.76 | 0.474 | -0.0573 | -0.761 | -0.195 | 0.0684 | -0.0784 | 0.442 | 0.101 | 0.256 | 0.277 (inactive) | -0.0328 | -0.12 | 0.0093 | -0.281 | 0.213 | 0.63 | 0.791 | 0.633 |
| COc1ccc(COC(=O)NN=C2C[C@@H](O)[C@@H](O)[C@@H]3[C@@H]4C(=O)N(c5cccc(Oc6ccccc6)c5)C(=O)[C@@H]4CC[C@@H]23)cc1 | -0.203 | -1.98 | -0.0421 | -0.338 | 0.0996 | -0.0165 | -0.117 | -0.0641 | 0.326 | 0.487 | 0.267 | 0.807 (inactive) | 0.123 | -0.149 | 0.0806 | 0.303 | -0.116 | -0.456 | -0.424 | -0.337 |
| COC(=O)CC=C[C@@H](C)[C@@H](C=NO[C@@H](C)c1cc(-c2c(C)cc(C)cc2C)no1)NS(=O)(=O)c1ccc(C)cc1 | -0.707 | -1.6 | -1.36 | -0.3 | 0.573 | -0.202 | -0.138 | 0.0011 | -0.436 | -0.744 | -0.356 | -0.136 (inactive) | -0.197 | -0.115 | -0.6 | -0.238 | -0.565 | -0.723 | -0.674 | -0.985 |
| CCN1C(=O)[C@H]2[C@H]3[C@H](O)[C@H](O)CC(=NNC(=O)OCc4ccc(OC)cc4)[C@@H]3CC[C@H]2C1=O | -0.246 | -0.193 | -0.0843 | -0.484 | -0.732 | -0.261 | 0.401 | -0.272 | -0.717 | 0.374 | -0.254 | 0.0958 (inactive) | 0.0945 | -0.0894 | -0.403 | -0.42 | 0.106 | -0.362 | 0.0319 | -0.205 |
| O=C1C[C@@H](O)[C@@H](O)[C@@H]2[C@@H]3C(=O)N(C[C@@H]4CCCO4)C(=O)[C@@H]3CC[C@H]12 | 0.265 | 0.624 | 0.903 | 0.0222 | -0.522 | -0.0478 | -0.0337 | 0.0309 | 0.224 | 0.384 | 0.225 | -0.472 (inactive) | 0.0197 | -0.203 | 0.0413 | 0.157 | -0.117 | 0.354 | 0.72 | 0.186 |
| CO[C@H]1COC(=O)CC=C[C@H](C)[C@@H](OC)COC(=O)[C@@H](C)NC(=O)CC=C[C@@H]1C | -2.13 | -1.42 | 0.962 | -0.857 | -1.55 | -0.119 | -0.367 | -0.274 | 0.12 | -0.352 | -0.614 | 0.611 (inactive) | -0.173 | -0.169 | -0.581 | -0.629 | 0.304 | -0.0974 | 1.47 | -0.897 |
| CO[C@H]1COC(=O)[C@@H](C)COC(=O)[C@@H](OCc2ccccc2)C=C[C@@H]1C | -0.193 | -1.38 | 0.281 | 0.0243 | -0.642 | -0.0346 | -0.276 | -0.37 | -0.0153 | -0.807 | -0.858 | -0.535 (inactive) | -0.103 | -0.115 | -0.369 | -0.194 | -0.259 | -0.234 | 0.159 | -0.459 |
